Activity calls are given as the source filed them. The calls were made as follows: active = hit-call score of the fitted dose curve at least 0.9, where 1 is the maximum; inactive = score below 0.9.

One may read the AC50 as the concentration at which the activity in the assay is half-maximal.

Holding throughout (conditions): mRNA level, 48 h; actives raise or lower the signal
Read-out in assay [1]: Lipoprotein lipase (LPL), LPL (gene 4023)
Put plainly: LTEA_HepaRG_LPL: Life Technologies and Expression Analysis (LTEA) Assay for Lipoprotein lipase (LPL) using HepaRG (AID 2283515). The procedure, abridged:
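Differentiated human HepaRG cells in serum-free induction medium were exposed in duplicate for 48 h to eight half-log concentrations (top 100 uM) in 0.5% DMSO. LPL mRNA was quantified by TaqMan qRT-PCR, normalized to ACTB, GAPDH and POLR2A.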

Read-out in assay [2]: MicroRNA 122 (MIR122), gene 406906
The assay is described as follows: LTEA_HepaRG_MIR122: Life Technologies and Expression Analysis (LTEA) Assay for MicroRNA 122 (MIR122) using HepaRG (AID 2283516). Also: the transcript read is the microRNA miR-122. Summed up:
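HepaRG plated 48 h, switched to serum-free induction medium, then treated in duplicate for 48 h (100 uM top, half-log steps, 0.5% DMSO vehicle). RNA isolated, qRT-PCR performed, concentration-response fitted both directions relative to DMSO.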

Read-out in assay [3]: matrix metalloproteinase-10 (MMP10), MMP10 (gene 4319)
Put plainly: LTEA_HepaRG_MMP10: Life Technologies and Expression Analysis (LTEA) Assay for matrix metalloproteinase-10 (MMP10) using HepaRG (AID 2283517). Summed up: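 HepaRG, collagen I, ~100,000 cells/well; serum-free induction medium; 48 h exposure, duplicate, 8-pt half-log to 100 uM, 0.5% DMSO. Readout: TaqMan qRT-PCR, normalized to ACTB/GAPDH/POLR2A; bidirectional fit vs DMSO.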

Read-out in a further assay: MYC, MYC (gene 4609)
The assay is described as follows: LTEA_HepaRG_MYC: Life Technologies and Expression Analysis (LTEA) Assay for MYC using HepaRG (AID 2283518). Summed up:
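qRT-PCR read-out of MYC transcript (Fluidigm TaqMan, housekeeping-normalized) after 48 h chemical exposure of HepaRG cells; eight concentrations, top 100 uM, half-log steps. Bidirectional curve fitting against 0.5% DMSO vehicle baseline.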

Read-out in assay [4]: matrix metalloproteinase-3 (MMP3), MMP3 (gene 4314)
The assay is described as follows: LTEA_HepaRG_MMP3: Life Technologies and Expression Analysis (LTEA) Assay for matrix metalloproteinase-3 (MMP3) using HepaRG (AID 2283519). Summed up:
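Differentiated human HepaRG cells, plated 48 h on collagen I, were exposed in duplicate for 48 h in serum-free induction medium to eight half-log concentrations up to 100 uM in 0.5% DMSO. MMP3 mRNA was quantified by TaqMan qRT-PCR, normalised to ACTB, GAPDH and POLR2A.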

Read-out in assay [5]: Paternally Expressed 10 (PEG10), PEG10 (gene 23089)
Put plainly: LTEA_HepaRG_PEG10: Life Technologies and Expression Analysis (LTEA) Assay for Paternally Expressed 10 (PEG10) using HepaRG (AID 2283520). The procedure, abridged:
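HepaRG, 48 h post-plating → serum-free induction medium → 48 h chemical exposure (duplicate, 8-pt, max 100 uM, half-log, 0.5% DMSO) → lysis in RLT → TaqMan qRT-PCR for PEG10, ACTB/GAPDH/POLR2A normalisation.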

Read-out in assay [6]: Nuclear factor NF-kappa-B p105 subunit (Homo sapiens) (UniProt P19838)
The assay is described as follows: LTEA_HepaRG_NFKB1: Life Technologies and Expression Analysis (LTEA) Assay for Nuclear Factor Kappa B Subunit 1 (NFKB1) using HepaRG (AID 2283521).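 As to outcome: TaqMan qRT-PCR transcript normalised to ACTB GAPDH and POLR2A housekeeping genes.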 Summed up: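 Differentiated human HepaRG cells were exposed for 48 h in serum-free induction medium to eight concentrations (top 100 uM, half-log steps, 0.5% DMSO), in duplicate. NFKB1 mRNA was measured by TaqMan qRT-PCR, normalized to ACTB/GAPDH/POLR2A, and fitted bidirectionally against DMSO.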

Read-out in assay [7]: Protein phosphatase 2A (PPP2R4), PTPA (gene 5524)
Put plainly: LTEA_HepaRG_PPP2R4: Life Technologies and Expression Analysis (LTEA) Assay for Protein phosphatase 2A (PPP2R4) using HepaRG (AID 2283522). The procedure, abridged: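 Readout is PPP2R4 transcript level by microfluidic qRT-PCR after 48 h chemical treatment of human HepaRG liver cells. Concentrations spanned 100 uM downward in half-log steps; gain or loss of signal was fitted relative to DMSO.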

Read-out in assay [8]: Phosphatase and tensin (PTEN), PTEN (gene 5728)
Put plainly: LTEA_HepaRG_PTEN: Life Technologies and Expression Analysis (LTEA) Assay for Phosphatase and tensin (PTEN) using HepaRG (AID 2283523). The procedure, abridged:
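Differentiated human HepaRG cells, plated 48 h then switched to serum-free induction medium, were exposed in duplicate for 48 h to eight half-log concentrations up to 100 uM in 0.5% DMSO. PTEN mRNA measured by TaqMan qRT-PCR, normalized to ACTB/GAPDH/POLR2A, bidirectional fit versus DMSO.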

Read-out in assay [9]: solute carrier (SLC22A1), SLC22A1 (gene 6580)
The assay is described as follows: LTEA_HepaRG_SLC22A1: Life Technologies and Expression Analysis (LTEA) Assay for solute carrier (SLC22A1) using HepaRG (AID 2283524). Summed up:
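Human HepaRG cells were plated 48 h, switched to serum-free induction medium, then exposed in duplicate for 48 h to 8-point half-log series from 100 uM in 0.5% DMSO. SLC22A1 mRNA measured by qRT-PCR, normalized to ACTB/GAPDH/POLR2A, fitted bidirectionally versus DMSO.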

Sequence of Nuclear factor NF-kappa-B p105 subunit (Homo sapiens) (P19838 whole entry, looked up): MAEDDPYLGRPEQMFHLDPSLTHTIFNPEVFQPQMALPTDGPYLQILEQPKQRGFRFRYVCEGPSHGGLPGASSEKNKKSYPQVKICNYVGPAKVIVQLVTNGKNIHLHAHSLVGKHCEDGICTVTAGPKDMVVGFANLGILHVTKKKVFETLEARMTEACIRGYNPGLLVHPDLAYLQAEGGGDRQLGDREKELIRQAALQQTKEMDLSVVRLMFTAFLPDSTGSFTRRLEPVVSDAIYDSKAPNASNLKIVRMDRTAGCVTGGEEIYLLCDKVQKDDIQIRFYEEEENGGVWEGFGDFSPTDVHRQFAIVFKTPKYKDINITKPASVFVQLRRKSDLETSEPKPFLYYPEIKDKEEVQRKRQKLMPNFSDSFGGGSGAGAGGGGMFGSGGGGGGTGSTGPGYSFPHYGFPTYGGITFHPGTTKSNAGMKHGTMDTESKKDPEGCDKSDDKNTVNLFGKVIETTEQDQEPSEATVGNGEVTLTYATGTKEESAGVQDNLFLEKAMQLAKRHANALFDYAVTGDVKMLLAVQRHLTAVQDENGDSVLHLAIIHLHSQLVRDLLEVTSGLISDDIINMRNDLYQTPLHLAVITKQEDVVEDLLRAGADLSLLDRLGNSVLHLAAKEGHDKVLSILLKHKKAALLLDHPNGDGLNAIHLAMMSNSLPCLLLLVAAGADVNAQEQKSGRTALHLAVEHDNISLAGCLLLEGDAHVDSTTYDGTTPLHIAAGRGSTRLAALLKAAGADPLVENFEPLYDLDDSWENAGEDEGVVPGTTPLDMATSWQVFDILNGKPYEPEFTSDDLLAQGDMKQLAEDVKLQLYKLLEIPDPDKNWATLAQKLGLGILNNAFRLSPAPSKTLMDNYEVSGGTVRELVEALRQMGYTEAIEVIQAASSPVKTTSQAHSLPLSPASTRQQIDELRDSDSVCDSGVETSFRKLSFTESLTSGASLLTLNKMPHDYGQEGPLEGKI

Take `CCOC(=O)CC(O)(CC(=O)OCC)C(=O)OCC`: the outcome is “inactive” in assay [1]; “inactive” in assay [2]; “inactive” in assay [3]; “inactive” in the assay with MYC, MYC (gene 4609); “inactive” in assay [4]; “inactive” in [5]. The molecule was classed as inactive in assay [6], in assay [7], in assay [8] and in [9].

`CCCCCCCCCCCCc1ccccc1S(=O)(=O)O`: the AC50 in [1] is 11.7 µM (active); in assay [2], 80.6 µM (active); in [3] it was 82.8 µM (active); in assay [4], 26.9 µM (active); in [7] it was 21.2 µM (active); in assay [8] it was 12 µM (active). Also, the AC50 in assay [9] is 93.2 µM (active). The result in assay [5] and in assay [6] was inactive.

Turning to `CC#C[C@]1(O)CC[C@H]2[C@@H]3CCC4=CC(=O)CCC4=C3[C@@H](c3ccc(N(C)C)cc3)C[C@@]21C`, the AC50 in assay [1] was 76.2 µM (active); in assay [2] it was 50 µM (active); in assay [3], 33.5 µM (active); in [6] it was 50 µM (active); in assay [7], 13.8 µM (active); in assay [9], 25.2 µM (active). Besides, the molecule was classed as inactive in assay [4], in assay [5] and in [8].

As to `C#C[C@]1(O)CC[C@H]2[C@@H]3CCC4=CC(=O)CC[C@@H]4[C@H]3CC[C@@]21C`, the outcome is “inactive” in [1]; “inactive” in assay [2]; “inactive” in assay [3]; “inactive” with MYC, MYC (gene 4609); “inactive” in assay [6]; “inactive” in [7]. The result in [8] was inactive. The results for the AC50 in [4], in assay [5] and in assay [9] were 7.81 µM (active), 0.321 µM (active) and 32.1 µM (active), respectively.

Turning to `ClC1=C(Cl)C(Cl)(Cl)C(Cl)=C1Cl`, the outcome in [1] was “inactive”; in assay [2], “inactive”; in [3], “inactive”; with MYC, MYC (gene 4609) it was “inactive”; in [4], “inactive”; in assay [5], “inactive”. The result in assay [6], in assay [7], in assay [8] and in assay [9] was inactive.

In the case of `CCN(CC)CCNc1ccc(CNC=O)c2sc3ccc(OC)cc3c(=O)c12`, the AC50 in assay [1] is 81.8 µM (active); in assay [2], 27.5 µM (active); in assay [3] it was 78.5 µM (active); in assay [4] it was 86.4 µM (active); in assay [5] it was 62 µM (active); in assay [7] it was 50 µM (active). In addition, the concentration at half-maximal activity (AC50) in assay [8] is 50 µM (active); in assay [9], 13.9 µM (active). The outcome in the assay with MYC, MYC (gene 4609) was inactive.

Turning to `CC(C)(C)c1cccc(C(C)(C)C)c1O`, the outcome in [1] is “inactive”; in assay [2] it was “inactive”; in assay [3], “inactive”; in the assay with MYC, MYC (gene 4609) it was “inactive”; in [4], “inactive”; in [5] it was “inactive”. Moreover, the outcome in [6], in assay [7], in assay [8] and in assay [9] was inactive.

As for `CCCCCCCCCCCCCCCS(=O)(=O)Oc1ccccc1`, the outcome in assay [1] is “inactive”; in assay [2] it was “inactive”; in assay [3] it was “inactive”; in the assay with MYC, MYC (gene 4609) it was “inactive”; in assay [4] it was “inactive”; in assay [5], “inactive”. Further, the molecule was called inactive in [6], in [7], in assay [8] and in [9].

On to `Cc1oc(-c2ccccc2)nc1CCOc1ccc(C[C@H](Nc2ccccc2C(=O)c2ccccc2)C(=O)O)cc1`, for which the molecule was classed as inactive in assay [1], in [2] and in assay [6]. The half-maximal activity concentration (AC50) in [3] is 25 µM (active); in the assay with MYC, MYC (gene 4609) it was 12.5 µM (active); in [4] it was 50 µM (active); in assay [5] it was 20.8 µM (active); in assay [7] it was 29.1 µM (active); in assay [8], 23 µM (active). Besides, the half-maximal activity concentration (AC50) in assay [9] is 50 µM (active).

For the molecule `N#C[C@@H]1CC(F)(F)CN1C(=O)CNC1CC2CCC(C1)N2c1ncccn1` (stereo partly specified), the outcome in assay [1] was “inactive”; in assay [2], “inactive”; in assay [3] it was “inactive”; with MYC, MYC (gene 4609), “inactive”; in assay [4], “inactive”; in assay [5] it was “inactive”. The outcome in assay [7], in assay [8] and in [9] was inactive. Besides, the AC50 in assay [6] was 1.8 µM (active).

For the molecule `Cc1cc(CCN2CCN(c3nsc4ccccc34)CC2)cc2c1NC(=O)CC2(C)C`, the AC50 in assay [1] was 50 µM (active); in assay [2], 78.5 µM (active); in the assay with MYC, MYC (gene 4609) it was 87.1 µM (active); in [9], 84.8 µM (active). Further, the molecule was classed as inactive in assay [3], in assay [4], in assay [5], in assay [6], in assay [7] and in assay [8].

As for `Oc1cccc(O)c1`, the outcome was “inactive” in [1]; “inactive” in [2]; “inactive” in assay [3]; “inactive” with MYC, MYC (gene 4609); “inactive” in assay [4]; “inactive” in assay [5]. The outcome in assay [6], in assay [7], in [8] and in assay [9] was inactive.

Consider `OC1CCCCC1`, for which the call in assay [1], in assay [2], in [3], in assay [4], in [5] and in assay [7] was inactive. Also, the outcome in assay [8] and in assay [9] was inactive.

As for `CCc1ccc(CCOc2ccc(CC3SC(=O)NC3=O)cc2)nc1` (stereo unspecified), the AC50 is 9.92 µM (active) in assay [1]; 72.7 µM (active) in [2]; 86.3 µM (active) in assay [3]; 14.2 µM (active) in assay [5]; 50 µM (active) in [7]; 66.6 µM (active) in [9]. Moreover, the outcome in [4], in assay [6] and in assay [8] was inactive.

As for `CCCCC(CC)COC(=O)CCCCC(=O)OCc1ccccc1` (stereo unspecified), the outcome in assay [1], in assay [2], in assay [3], in assay [4], in assay [5] and in assay [7] was inactive. The molecule was called inactive in assay [8] and in assay [9].

In the case of `CC(=O)NC1(c2cccc(F)c2)CCN(CC[C@@]2(c3ccc(Cl)c(Cl)c3)CN(c3ccccc3)C(=O)CO2)CC1`, the AC50 is 23.1 µM (active) in [1]; 71 µM (active) in assay [3]; 61.6 µM (active) in assay [6]; 65.3 µM (active) in assay [8]; 77.2 µM (active) in assay [9]. The molecule was classed as inactive in [2], in assay [4], in [5] and in assay [7].

Turning to `CC(C)CCCCCCOC(=O)CCCCC(=O)OCCCCCCC(C)C`, the result in assay [1], in assay [2], in assay [3], in assay [4], in [5] and in [6] was inactive. For the same molecule, the result in assay [7], in [8] and in assay [9] was inactive.

For the molecule `CC(=O)CC(C)(C)O`, the result in assay [1], in assay [2], in [3], in [4], in assay [5] and in [6] was inactive. Also, the outcome in assay [7], in assay [8] and in assay [9] was inactive.

As for `CCCCCCCCC(=O)O`, the molecule was classed as inactive in assay [1], in assay [2], in assay [3], in assay [4], in assay [5] and in assay [7]. Also, the molecule was called inactive in assay [8] and in assay [9].

With `O=C(O)Cc1cc(I)c(Oc2cc(I)c(O)c(I)c2)c(I)c1`, the AC50 is 60.6 µM (active) in assay [1]; 58.6 µM (active) in assay [2]; 51.5 µM (active) in [3]; 51.5 µM (active) in [4]; 0.228 µM (active) in [5]; 52.8 µM (active) in assay [6]. Further, the AC50 in assay [7] was 54.9 µM (active); in assay [8], 59.9 µM (active); in [9] it was 53.1 µM (active).

Values taken from PubChem BioAssay (EPA / NIEHS).
